This note sets out measurements from PubChem BioAssay (EPA / NIEHS).

Read-out in assay [1]: xenobiotic metabolism (CYP1A1), CYP1A1 (gene 1543)
In words: CLD_CYP1A1_6hr: CellzDirect (CLD) Gene Expression Assay for xenobiotic metabolism (CYP1A1) at 6 hours (AID 2283661).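 As to AC50: potency for transcript induction above DMSO vehicle baseline.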 Put shortly:
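Primary human hepatocytes from two donors, compound versus 0.2% DMSO vehicle. CYP1A1 mRNA measured 6 h after dosing by quantitative nuclease protection assay with chemiluminescent read-out; induction fitted relative to DMSO, cytotoxicity flagged by microscopy.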

Read-out in assay [2]: xenobiotic metabolism (CYP1A2), CYP1A2 (gene 1544)
In words: CLD_CYP1A2_6hr: CellzDirect (CLD) Gene Expression Assay for xenobiotic metabolism (CYP1A2) at 6 hours (AID 2283663). Put shortly: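 Primary human hepatocytes from two donor preparations, dosed daily with multiple concentrations in 0.2% DMSO and harvested at 6 h. CYP1A2 mRNA induction measured by chemiluminescent qNPA, gain of signal fitted against DMSO; cytotoxicity flagged morphologically.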

Read-out in assay [3]: organic anion transporter (SLCO1B1), SLCO1B1 (gene 10599)
The assay can be described thus: CLD_SLCO1B1_6hr: CellzDirect (CLD) Gene Expression Assay for organic anion transporter (SLCO1B1) at 6 hours (AID 2283668).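 Also: active means mRNA induction above DMSO baseline.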 Put shortly:
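Primary human hepatocytes dosed daily with test chemicals (multiple concentrations) in 0.2% DMSO vehicle; harvested at 6 h. SLCO1B1 mRNA quantified by qNPA chemiluminescence, fitted as gain-of-signal versus DMSO; cytotoxicity from phase-contrast morphology flagged alongside.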

Assay [4] can be described thus: CLD_ACTIN_24hr: CellzDirect (CLD) Gene Expression Assay for Baseline Control (Actin) at 24 hours (AID 2283670). Put shortly:
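Primary human hepatocytes dosed over multiple concentrations with 0.2% DMSO vehicle; actin mRNA measured at 24 h by qNPA chemiluminescence. Background control endpoint, fitted as gain of signal versus DMSO.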

Read-out in assay [5]: xenobiotic metabolism (CYP1A1), CYP1A1 (gene 1543)
In words: CLD_CYP1A1_24hr: CellzDirect (CLD) Gene Expression Assay for xenobiotic metabolism (CYP1A1) at 24 hours (AID 2283673).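 Also: CYP1A1 mRNA level by quantitative nuclease protection with chemiluminescence.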 Put shortly:
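Primary human hepatocytes dosed daily with fresh solutions in 0.2% DMSO vehicle. mRNA measured at 24 h by quantitative nuclease protection assay with chemiluminescence; gain-of-signal fit versus DMSO, with morphology-based cytotoxicity flags.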

The nature of assay [6]: CLD_ACTIN_6hr: CellzDirect (CLD) Gene Expression Assay for Baseline Control (Actin) at 6 hours (AID 2283676).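 Also: active means increased actin mRNA relative to DMSO vehicle.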 Put shortly: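 Primary human hepatocytes dosed with fresh chemical solutions (vehicle 0.2% DMSO), harvested at 6 h. Actin mRNA quantified by quantitative nuclease protection assay with chemiluminescent read-out, as background control relative to DMSO.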
Assay [7] in a line: CCTE_Padilla_ZF_144hpf_TERATOSCORE: (Legacy) CCTE's 144 Hour Post-fertilization zebrafish Assay Teratoscore, Padilla Lab (AID 2283679; active = hit-call score of the fitted dose curve at least 0.9, where 1 is the maximum; inactive = score below 0.9;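 as to AC50: zebrafish embryos with chorions exposed by immersion from 6-8 hpf to 5 dpf with daily renewal; teratogenicity score from eye scoring of death hatching and malformations at 144 hpf; higher score means more developmental defects relative to DMSO baseline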). Put shortly: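 Larvae scored by eye at 144 hpf for death, hatching and malformations after a day in clean Hanks'. Before that, daily-renewed exposure at 80 uM (0.4% DMSO, 26C) from roughly 6-8 hpf through 5 dpf, 4 embryos per chemical.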
Read-out in assay [8]: xenobiotic metabolism (CYP1A2), CYP1A2 (gene 1544)
In words: CLD_CYP1A2_24hr: CellzDirect (CLD) Gene Expression Assay for xenobiotic metabolism (CYP1A2) at 24 hours (AID 2283683). The method in brief: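 Primary human hepatocytes from two donor preparations dosed daily with multiple concentrations of chemical, 0.2% DMSO vehicle. CYP1A2 mRNA at 24 h quantified by qNPA chemiluminescence; gain of signal analyzed relative to DMSO. Cytotoxicity flagged by phase-contrast morphology.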

Read-out in assay [9]: ABC Transporter (ABCB1), ABCB1 (gene 5243)
The assay can be described thus: CLD_ABCB1_24hr: CellzDirect (CLD) Gene Expression Assay for ABC Transporter (ABCB1) at 24 hours (AID 2283684). Put shortly:
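Primary human hepatocytes, two donor preparations, dosed daily with fresh solutions; vehicle 0.2% DMSO; harvested at 24 h. ABCB1 mRNA measured by quantitative nuclease protection assay (chemiluminescence); morphology-based cytotoxicity annotated.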

Read-out in assay [10]: Cytochrome P450 2B6 (Homo sapiens) (UniProt P20813)
The assay can be described thus: CLD_CYP2B6_24hr: CellzDirect (CLD) Gene Expression Assay for xenobiotic metabolism (CYP2B6) at 24 hours (AID 2283686). Put shortly: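 Primary human hepatocytes dosed daily for two days with fresh solutions, harvested at 24 hours; mRNA induction quantified by qNPA chemiluminescence, gain of signal vs 0.2% DMSO vehicle. Cytotoxicity annotated from phase-contrast morphology.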

Read-out in assay [11]: Cytochrome P450 2C9 (Homo sapiens) (UniProt P11712)
The assay can be described thus: CLD_CYP2C9_24hr: CellzDirect (CLD) Gene Expression Assay for xenobiotic metabolism (CYP2C9) at 24 hours (AID 2283688). Put shortly:
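Primary human hepatocytes from two donor preparations, dosed daily for two days at multiple concentrations; vehicle 0.2% DMSO. CYP2C9 mRNA induction at 24 h measured by qNPA chemiluminescence relative to DMSO; cytotoxicity annotated from morphology.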

Read-out in assay [12]: HMG-CoA synthase (HMGCS2), HMGCS2 (gene 3158)
In words: CLD_HMGCS2_24hr: CellzDirect (CLD) Gene Expression Assay for HMG-CoA synthase (HMGCS2) at 24 hours (AID 2283691). The method in brief: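 Primary human hepatocytes from two donor preparations, dosed daily with fresh solutions; vehicle 0.2% DMSO, 24 h harvest. HMGCS2 mRNA quantified by qNPA with S1 nuclease digestion and chemiluminescence; gain fitted versus DMSO, cytotoxicity annotated by morphology.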

Read-out in assay [13]: alkyl and aryl transferase (GSTA2), GSTA2 (gene 2939)
The assay can be described thus: CLD_GSTA2_24hr: CellzDirect (CLD) Gene Expression Assay for alkyl and aryl transferase (GSTA2) at 24 hours (AID 2283693). Put shortly:
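Primary human hepatocytes (two donor preparations) dosed daily for two days with chemicals at multiple concentrations (vehicle 0.2% DMSO); GSTA2 mRNA at 24 h measured by qNPA chemiluminescence, gain-of-signal versus DMSO.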

Assay [14] is described as follows: Tanguay_ZF_120hpf_TR_legacy: (Legacy) Oregon State University Tanguay Lab 120 Hour Post-fertilization zebrafish Assay for Touch Response (AID 2283667). Put shortly:
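Tropical 5D wild-type zebrafish embryos were exposed statically in sealed, foil-covered plates at 28C until 120 hpf, with 0.64% (vol/vol) final DMSO. Touch response was scored as present or absent; embryos that died were not scored.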

Read-out in assay [15]: Cytochrome P450 (CYP24A1_1), CYP24A1 (gene 1591)
The assay can be described thus: LTEA_HepaRG_CYP24A1_1: Life Technologies and Expression Analysis (LTEA) Assay for Cytochrome P450 (CYP24A1_1) using HepaRG (AID 2283671; active = hit-call score of the fitted dose curve at least 0.9, where 1 is the maximum; inactive = score below 0.9). As to conditions: mRNA level, 48 h; actives raise or lower the signal. Put shortly: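 HepaRG, 48 h exposure, 8-pt half-log series from 100 uM in 0.5% DMSO, duplicates. Readout: TaqMan qRT-PCR of CYP24A1 mRNA, housekeeping-normalized (ACTB/GAPDH/POLR2A). Bidirectional curve fit vs DMSO baseline.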

Read-out in assay [16]: glucuronosyltransferase (UGT1A1), UGT1A1 (gene 54658)
The assay can be described thus: CLD_UGT1A1_6hr: CellzDirect (CLD) Gene Expression Assay for glucuronosyltransferase (UGT1A1) at 6 hours (AID 2283672). The method in brief: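 Primary human hepatocytes from two donor preparations, dosed with fresh solutions in 0.2% DMSO, harvested at 6 h. UGT1A1 mRNA measured by qNPA chemiluminescence; induction fitted upward versus DMSO.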

Read-out in assay [17]: Cytochrome P450 3A4 (Homo sapiens) (UniProt P08684)
In words: CLD_CYP3A4_24hr: CellzDirect (CLD) Gene Expression Assay for xenobiotic metabolism (CYP3A4) at 24 hours (AID 2283689). Put shortly:
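Primary human hepatocytes from two donors dosed daily with fresh compound for two days, 0.2% DMSO vehicle. CYP3A4 mRNA at 24 hr by qNPA chemiluminescence; gain-of-signal fit versus DMSO, cytotoxicity flagged by morphology.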

Read-out in assay [18]: Cytochrome P450 2B6 (Homo sapiens) (UniProt P20813)
The assay can be described thus: CLD_CYP2B6_6hr: CellzDirect (CLD) Gene Expression Assay for xenobiotic metabolism (CYP2B6) at 6 hours (AID 2283677).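 Also: actives raise CYP2B6 transcript above DMSO baseline so AC50 marks an inducer.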 The method in brief: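 Primary human hepatocytes dosed with chemicals at multiple concentrations, vehicle 0.2% DMSO; CYP2B6 mRNA induction measured 6 h after dosing by quantitative nuclease protection assay with chemiluminescence, gain of signal fitted relative to DMSO.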

Structures are written as SMILES. Inconclusive results are not listed. The source made the active and inactive calls. The calls were made as follows, unless noted: active = hit-call score of the fitted dose curve at least 0.9, where 1 is the maximum; inconclusive = response in the unintended direction; inactive = score below 0.9.

Sequence of Cytochrome P450 3A4 (Homo sapiens) (P08684 whole entry, looked up): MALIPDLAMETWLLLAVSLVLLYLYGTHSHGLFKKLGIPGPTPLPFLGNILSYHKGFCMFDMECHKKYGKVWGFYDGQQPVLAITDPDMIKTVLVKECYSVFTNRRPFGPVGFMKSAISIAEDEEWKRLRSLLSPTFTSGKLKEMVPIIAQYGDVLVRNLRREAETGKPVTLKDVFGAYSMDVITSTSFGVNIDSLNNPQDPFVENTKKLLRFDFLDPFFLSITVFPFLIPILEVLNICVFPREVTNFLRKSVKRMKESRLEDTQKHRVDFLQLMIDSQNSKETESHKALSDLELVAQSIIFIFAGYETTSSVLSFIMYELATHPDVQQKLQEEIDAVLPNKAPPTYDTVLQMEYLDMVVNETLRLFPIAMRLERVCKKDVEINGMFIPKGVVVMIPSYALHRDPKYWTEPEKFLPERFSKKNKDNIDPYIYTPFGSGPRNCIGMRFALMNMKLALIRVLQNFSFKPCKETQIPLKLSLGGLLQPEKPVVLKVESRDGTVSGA

Take `COc1cc(OC)nc(NC(=O)NS(=O)(=O)c2cc(NC=O)ccc2C(=O)N(C)C)n1`: the compound was called inactive in assay [1], in [2], in [3], in assay [4], in assay [5] and in [6]. The result in assay [7], in assay [8], in assay [9], in assay [10], in assay [11] and in assay [12] was inactive. Moreover, the outcome in assay [13] was inactive.
Turning to `CCCN(CCC)c1c([N+](=O)[O-])cc(C(F)(F)F)cc1[N+](=O)[O-]`, the AC50 (as a rule, the concentration giving half of the maximal activity seen) in [1] was 3690 nM (active); in assay [7], 601 nM (active); in assay [8], 5030 nM (active); in assay [10], 2060 nM (active); in [17], 5680 nM (active). Besides, the call in [2], in assay [14], in assay [15], in assay [16], in assay [6] and in [9] was inactive. Moreover, the compound was called inactive in assay [11] and in assay [13].
As for `CCC(C)(C)C(=O)OC1=C(c2ccc(Cl)cc2Cl)C(=O)OC12CCCCC2`, the call in assay [14], in assay [16], in [6], in [8], in [9] and in [10] was inactive. The compound was classed as inactive in assay [11]. Moreover, the values for the AC50 in assay [7] and in assay [17] were 1890 nM (active) and 49.3 nM (active), respectively.
Consider `O=S1OCC2C(CO1)C1(Cl)C(Cl)=C(Cl)C2(Cl)C1(Cl)Cl` (centres undefined), for which the compound was called inactive in [14], in [3], in assay [4], in assay [16], in assay [6] and in assay [9]. In addition, the outcome in [11] and in [13] was inactive. Besides, the AC50 in assay [18] is 1240 nM (active); in [7], 3400 nM (active); in assay [10], 2560 nM (active); in assay [17], 20000 nM (active).
As for `Cc1cc(C)nc(NC(=O)NS(=O)(=O)c2ccccc2C(=O)OC2COC2)n1`, the compound was called inactive in [1], in assay [4], in assay [16], in assay [6], in assay [7] and in [8]. In addition, the result in [9], in assay [10] and in assay [13] was inactive. In assay [17], the AC50 is 20000 nM (active).
As for `O=C(NC(=O)c1c(F)cccc1F)Nc1ccc(OC(F)(F)C(F)OC(F)(F)F)c(Cl)c1` (centres undefined), the call in assay [1], in assay [2], in [14], in [4], in assay [16] and in [6] was inactive. The compound was called inactive in assay [7], in [9], in [10], in [11], in assay [17] and in assay [13].
